Source: PubChem BioAssay (National Center for Advancing Translational Sciences (NCATS))
HTT aggregate = reduces HttQ103-GFP aggregates in PC12 cells. PC12 HttQ103-GFP aggregates, Acumen cytometry, 40 h. Potency, µM (titrated, usually from 46.1 µM), hits mostly inhibitors. 1.1% of 220,000 active. AID 1688; also: nearly all actives have a fitted effect of over 60% in size
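Aggregates are detected as GFP objects 1–25 µm with signal 6 STDEV over background in lysates of induced PC12 cells. These carry Huntingtin exon 1 with 103 glutamines fused to GFP under an ecdysone promoter; compounds titrated.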
HTT cytoprotect = cytoprotection in Huntington HTT-Q103 PC12 cell model; Potency, µM (titrated, usually from 56.4 µM), usual class: activators; PC12 HTT-Q103 induced, cytoprotection, ATP luminescence, 40 h; 0.14% of 230,000 active; also: nearly all actives have a fitted effect of over 45% in size
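Readout: ATPlite luminescence (ATP level). Model: stable PC12, inducible Htt exon1 Q103-GFP. Inducer: tebufenozide, 100 nM final. Compounds: dose series. No G418 in medium.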
Lamin A splicing = changes lamin A minigene splicing in HeLa cells | HeLa LMNA splicing GFP/RFP minigene ratio, 48 h | 0.01% of 200,000 active | Potency, µM (titrated, usually from 46.1 µM), actives largely listed as inhibitors; active = well fitted inhibition curve with a large enough effect in the signal ratio, with a control signal flat, not every such curve was filed as active; inconclusive = small, poorly fitted or top-dose-only effect, or effect the other way, or a change in a side signal; the % refers to the signal ratio
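S3 HeLa stable clones carrying a lamin A-EGFP splicing minigene plus DsRed2 were seeded at 600 cells/well in Opti-MEM with 2% FBS, pin-dosed and incubated 48 h at 37°C. Acumen cytometry (488 nm) gave the GFP/RFP total-intensity ratio.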
ALDH1A1 block = inhibitors of human aldehyde dehydrogenase 1A1; P00352; Purified ALDH1A1, NADH fluorescence, propionaldehyde substrate; Potency, µM (highest dose often 75.3 µM), usual class: inhibitors; 7.3% of 220,000 active; AID 1030; active = well fitted inhibition curve with a large enough effect, not every such curve was filed as active; inconclusive = small, poorly fitted or top-dose-only effect, or another doubt; inactive = no such curve, though single readings can be large or run the other way
Target sequence (P00352 whole entry, looked up): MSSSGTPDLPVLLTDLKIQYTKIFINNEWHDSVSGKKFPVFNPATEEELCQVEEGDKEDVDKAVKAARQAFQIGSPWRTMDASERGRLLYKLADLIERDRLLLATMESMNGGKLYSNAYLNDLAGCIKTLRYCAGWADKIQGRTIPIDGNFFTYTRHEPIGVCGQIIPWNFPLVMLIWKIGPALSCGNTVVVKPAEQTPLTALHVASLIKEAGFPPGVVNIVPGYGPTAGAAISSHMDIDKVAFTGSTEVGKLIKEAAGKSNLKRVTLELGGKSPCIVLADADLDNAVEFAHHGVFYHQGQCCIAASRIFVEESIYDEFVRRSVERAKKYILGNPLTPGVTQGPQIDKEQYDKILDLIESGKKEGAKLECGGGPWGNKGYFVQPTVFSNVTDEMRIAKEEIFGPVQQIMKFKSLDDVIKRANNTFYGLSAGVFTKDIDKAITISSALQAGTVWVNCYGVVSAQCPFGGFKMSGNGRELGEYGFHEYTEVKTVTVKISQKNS
HPGD block = blocks human HPGD enzyme activity. P15428. purified HPGD, NADH fluorescence kinetic, PGE2 substrate. Potency, µM, hits mostly inhibitors. 4.3% of 150,000 active; active = well fitted inhibition curve with a large enough effect, not every such curve was filed as active; inconclusive = small, poorly fitted or top-dose-only effect, or another doubt; inactive = no such curve, though single readings can be large or run the other way
Target sequence (P15428 whole entry, looked up): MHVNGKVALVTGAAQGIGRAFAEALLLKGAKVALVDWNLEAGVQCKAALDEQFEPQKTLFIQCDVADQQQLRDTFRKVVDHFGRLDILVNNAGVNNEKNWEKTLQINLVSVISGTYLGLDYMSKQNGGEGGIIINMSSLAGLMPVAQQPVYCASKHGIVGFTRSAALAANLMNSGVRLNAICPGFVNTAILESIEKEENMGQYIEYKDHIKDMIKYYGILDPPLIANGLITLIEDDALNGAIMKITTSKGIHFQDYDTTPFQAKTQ
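20 nM HPGD preincubated 15 min at room temperature with compound in 50 mM Tris-HCl pH 8, 0.01% Tween 20. Started with 1 mM NAD+ and 30 uM prostaglandin E2; NADH fluorescence (360/450 nm) read 5 times over 30-s intervals, last minus first.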
Luc counter = counter-screen: inhibitors of Kinase-Glo firefly luciferase. Q27757. Kinase-Glo luciferase, ATP luminescence, 8 min. Potency, µM (series often up to 38.3 µM), actives largely listed as inhibitors. 0.28% of 200,000 active; also: nearly all actives have a fitted effect of over 60% in size
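Luminescence was the read-out, taken after 8-minute incubation at ambient temperature. Luciferase turned over luciferin with 10 uM ATP in imidazole pH 7.2 buffer containing KCl, MgCl2, Tween 20 and BSA.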
Hits are given with their value; 0 = inactive; ? = inconclusive; - = no result shown; ! = a repeat was not active; [ ] = another dose, or the depositor's remark. Hits are enriched below; roughly 9% of the tested compounds scored in any of these assays. Unless noted, calls follow the shape of the dose curve; as a rule, active = well fitted curve in the direction sought with a large enough effect; inconclusive = small, poorly fitted or top-dose-only effect, or another doubt; inactive = no such curve, though single readings can be large; an effect the other way counts as inactive or inconclusive.

SMILES	HTT aggregate	HTT cytoprotect	Lamin A splicing	ALDH1A1 block	HPGD block	Luc counter
O=S(=O)(CCOc1ccccc1)N1CCOCC1	0	-	0	20µM	0	0
O=c1ccsn1Cc1ccccc1	?	0	0	?	20µM	0
Cc1c(C(=O)Nc2ccccc2)oc2c1C(=O)CC(C)(C)C2	10µM	0	0	?	0	0
CCN1CCCC1CN(Cc1cc2c(C)cc(C)cc2[nH]c1=O)C(=O)NC1CCCCC1 (stereo not given)	0	0	0	?	0	0
CCOc1ccccc1NC(=S)NC(=O)CCCOc1ccc(Cl)cc1Cl	0[9.22 µM]	?	?	11.2µM	0	0
O=C(c1ccccc1)N1CCN(C(=S)NCc2ccco2)CC1	0	0	0	?	-	0
CS(=O)(=O)N(CC(=O)NCC1CCCO1)Cc1ccc(Cl)cc1 (stereo not given)	0	0	0	0	0	0
Cc1ccc2[nH]c3nc(CCCn4ccnc4-c4ccccc4)nnc3c2c1	-	1µM	-	0[13.5 µM]	-	-
S=c1[nH]nc(-c2cccnc2)n1/N=C/c1ccc(Br)s1	0	0[10 µM]	0	?	16µM	0
N[C@@H](Cc1c[nH]c2ccc(O)cc12)C(=O)O	0	0	?	28µM!	0	0
OCCN1CCN(CC(O)COc2ccc(C34CC5CC(CC(C5)C3)C4)cc2)CC1 (stereo not given)	?	0	-	0	-	0
CC(C)(C)C1=CC=C(C(C)(C)C)C(=O)C1=O	0[9.22 µM]	0[10 µM]	-	1.6µM	-	-
Nc1sc(-c2ccccc2)cc1-c1n[nH]c(=S)n1C1CCCCC1	0[9.22 µM]	0[10 µM]	-	-	-	-
COC(=O)C1=C(C)OC(N)=C(C#N)C1c1cc(C)sc1C (stereo not given)	0[9.22 µM]	0	0	?	28µM	0
COc1ccccc1C1C2=C(N=c3s/c(=C/c4cccc(OCC(=O)O)c4)c(=O)n31)c1ccccc1CC2 (stereo not given)	?	0[10 µM]	?	?	28µM	0
O=[N+]([O-])c1ccccc1S(=O)(=O)N1CCN(Cc2cc3c(cc2O)OCO3)CC1	0	0	0	1.9µM	-	0
O=C(CSc1nnc(-c2ccccc2)c(-c2ccccc2)n1)N1CCOCC1	0	0	0	0	0	0
CCC(=O)N1c2ccccc2CC1C(=O)NCCc1ccc(C)cc1 (stereo not given)	-	-	0	-	-	-
Cc1cc(SCC(=O)NCCC2=CCCCC2)nc2ccccc12	0	0[10 µM]	0	0	25µM	0
CN(C)S(=O)(=O)c1ccc(/C(O)=C2/C(=O)C(=O)N(Cc3cccnc3)C2c2ccncc2)cc1 (stereo not given)	0	0	0	14µM	0	0
COc1cc(SC)ccc1C(=O)NCCCOC(C)C	0	0	0	0	0	0
CCOc1ccc(N2C(=O)CN=C2Nc2ccccc2Cl)cc1	0	0	0	0	0	0
Cc1onc(-c2ccccc2)c1CNS(=O)(=O)c1cccc(Br)c1	0[9.22 µM]	0[10 µM]	-	2.82µM	-	-
CC(=O)NCCNc1ncnc2ccc(-c3c(C)noc3C)cc12	-	0	?	?	-	-
COc1ccc(S(=O)(=O)CCC(=O)NCCc2ccc(C)cc2)cc1	0	0	0	25µM	0	0
SMILES	HTT aggregate	HTT cytoprotect	Lamin A splicing	ALDH1A1 block	HPGD block	Luc counter
COc1c(S(=O)(=O)n2nc(C)cc2C)ccc(Cl)c1Cl	0	0	?	28µM	22µM	0
CCOc1ccc(C(=O)NCC(=O)OCC(=O)N2CCCCC2)cc1	0	0	0	0	0	0
N#Cc1cn(-c2ccccc2)nc1-c1ccc2c(c1)OCCO2	0	0[0.074 µM]	0	0	0	0
CCCCN1C(=O)C2NN=C(C(=O)OCC)C2C1=O (stereo not given)	0	0	0	0	0	0
Cc1cc(Br)cc(C)c1OCCCCN(C)C	0	0	0[0.0737 µM]	?	0	0
CCC1CCCCN1C(=O)C1CC(c2cc(Cl)c(OC)cc2OC)=NO1 (stereo not given)	0	0	0	?	14.1µM	0
CNS(=O)(=O)c1cc2c3c(cccc3c1)C(=O)NC2=O	0	0	-	0	-	0
Cc1cc(C)c(N=Cc2c(O)n(-c3nccs3)c(=O)c3ccccc23)c(C)c1	?	0[10 µM]	0	0	0	0
Cc1ccc(/C=N/NC(=O)Cc2cccs2)o1	0	0[10 µM]	0	13µM	0	0
O=C(CCN1C(=O)C2CCCCC2C1=O)Nc1nc(-c2ccccc2)cs1 (stereo not given)	0[9.22 µM]	0[10 µM]	-	0	-	-
CC(C)(C)c1ccc(NC(=S)NCc2cccs2)cc1	?	0	?	0	0	0
CC1Cc2ccccc2N1C(=O)COc1cccc(-n2cnnn2)c1 (stereo not given)	0	0[10 µM]	?	0	0	0
Cc1nn(CC(=O)Nc2ccccc2F)c(=O)c2c(C)n(-c3ccc(Cl)cc3)nc12	-	-	0	-	-	-
O=C(CCSc1ccccc1)NCCSCc1ccco1	0	0[10 µM]	0	11µM	-	-
CCC(C)NC(=O)CSc1nc2c(sc3ccccc32)c(=O)n1CCCN1CCOCC1 (stereo not given)	0	0[10 µM]	0	0	?	0
COc1cc(C(=O)NNC(=O)C2CC=CCC2C(=O)O)cc(OC)c1OC (stereo not given)	0	-	?	0	0	0
NS(=O)(=O)c1ccc(NC(=S)NCc2ccccc2)cc1	0	0[10 µM]	0	20µM	20µM	0
O=[N+]([O-])c1ccc(/C=C2\CCC(C3=CCCC3)=C2N2CCOCC2)cc1	?	-	?	14µM	0	0
O=C(O)/C(=C\c1ccccc1Cl)c1ccc(S(=O)(=O)N2CCCCC2)s1	0	0[10 µM]	0	?	-	-
CCc1ccc(NC(=S)NCc2cccnc2)cc1	0[9.22 µM]	0[10 µM]	-	0	-	-
O=C(NCc1ccc2c(c1)OCO2)C1CCN(S(=O)(=O)c2cccs2)CC1	0	0	0	0.32µM	0	0
Cc1ccc(S(=O)(=O)N2c3ccccc3-c3c(ssc3=S)C2(C)C)cc1	0	0[10 µM]	0	0	0	0
Cc1ccccc1/C=N/NC(=O)Cn1cnc([N+](=O)[O-])n1	0	0[10 µM]	0	0	0	0
c1cncc(-c2nn3c(Cn4nnc5ccccc54)nnc3s2)c1	0	0[0.074 µM]	?	7.1µM	13µM	0
CC(O)CN1C(=O)C(CC(=O)Nc2ccc(Cl)cc2)SC1=Nc1ccccc1 (stereo not given)	0	0	0	22µM	0	0
SMILES	HTT aggregate	HTT cytoprotect	Lamin A splicing	ALDH1A1 block	HPGD block	Luc counter
O=C(CN1CCCc2ccccc21)N1CCc2ccccc21	0[9.22 µM]	0[10 µM]	-	-	-	-
Cc1sc(NC(=O)c2ccco2)nc1-c1ccc2c(c1)CC(C)N2C(=O)C1CC1 (stereo not given)	15.8µM	0	?	?	?	0
COc1ccc2nc(Nc3sc4c(c3C(N)=O)CCCC4)sc2c1	?	0[10 µM]	?	8.91µM	15.8µM	0
O=C(CSc1ccc(F)cc1)N1CCC(c2nc3ccccc3s2)CC1	0	0	0	7.1µM	0	0
CCCSc1nnc(-c2c[nH]c3ccccc23)n1CC	0	0	0	0	0	0
O=C(NCc1ccco1)/C(=C\c1ccco1)NC(=O)c1ccc(Br)o1	?	0[10 µM]	0	28.2µM	?	0
